# In the supplement of paper PMC3334620:
# Over roughly 33,000 sequences, “E-score (-0.5 to 0.5)” has its median near -0.056; the highest 2% begin near 0.38. This is one part of a sample in which the highest values are shown more often than they occur.
# Biological target: Stb4 (UniProt P50104)
# Experiment: PBM E-score (8-mer binding enrichment) (E-score (-0.5 to 0.5)); higher = stronger / more preferred TF binding
# Settings: protein concentration: 200 nM; construct: GST-DNA-binding domain
# In short: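 The E-score, a modified Wilcoxon-Mann-Whitney statistic, was computed by the Universal PBM Analysis Suite for every ungapped eight-base word pooled with its reverse complement. Scans behind it were normalised with masliner after bound GST-tagged yeast transcription factors were detected with fluorescent anti-GST. The proteins, at about 100-200 nM, had been applied to universal all-10-mer Agilent arrays made double-stranded by primer extension.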
# Chain of UniProt P50104 (P50104 whole entry): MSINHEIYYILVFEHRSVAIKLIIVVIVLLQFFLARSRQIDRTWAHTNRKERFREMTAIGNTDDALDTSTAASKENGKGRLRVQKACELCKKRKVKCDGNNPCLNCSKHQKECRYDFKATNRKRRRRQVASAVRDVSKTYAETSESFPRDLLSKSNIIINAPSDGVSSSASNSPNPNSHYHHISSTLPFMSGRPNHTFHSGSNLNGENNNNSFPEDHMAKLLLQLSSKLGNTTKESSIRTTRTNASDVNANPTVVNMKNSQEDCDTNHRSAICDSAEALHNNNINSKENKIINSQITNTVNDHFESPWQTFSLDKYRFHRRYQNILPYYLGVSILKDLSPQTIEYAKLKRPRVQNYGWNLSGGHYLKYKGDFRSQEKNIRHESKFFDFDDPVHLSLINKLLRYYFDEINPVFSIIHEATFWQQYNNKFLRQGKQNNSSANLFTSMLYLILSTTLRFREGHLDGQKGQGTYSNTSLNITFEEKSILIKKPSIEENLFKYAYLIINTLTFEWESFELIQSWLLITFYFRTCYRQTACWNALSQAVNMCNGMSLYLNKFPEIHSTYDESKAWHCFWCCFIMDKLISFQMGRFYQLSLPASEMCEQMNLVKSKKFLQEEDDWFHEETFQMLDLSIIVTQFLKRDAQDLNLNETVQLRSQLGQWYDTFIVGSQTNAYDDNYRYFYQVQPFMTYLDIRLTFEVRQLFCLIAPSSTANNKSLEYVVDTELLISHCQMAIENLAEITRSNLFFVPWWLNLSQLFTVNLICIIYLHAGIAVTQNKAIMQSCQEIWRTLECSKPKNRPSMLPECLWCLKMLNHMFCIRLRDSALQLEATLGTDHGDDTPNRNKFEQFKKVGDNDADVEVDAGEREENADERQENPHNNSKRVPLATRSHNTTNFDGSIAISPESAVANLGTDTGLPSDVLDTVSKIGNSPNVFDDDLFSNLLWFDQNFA
row,Sequence,PBM E-score
1,CCGGCATC,0.28
2,CCGGAAGG,0.392
3,ACGAATCC,0.009
4,AGCATCCA,-0.115
5,AATGCAGC,-0.19
6,ATCCGAGG,0.481
7,ATCGGAGA,0.272
8,CATCTCGG,0.458
9,GCTCAGAC,-0.19
10,TGTCCGAA,0.35
11,ACCAGCCA,-0.0271
12,CACTGTGA,-0.018
13,AACCCTCA,-0.148
14,CACCGAGG,0.308
15,CGGACCGC,0.29
16,AACCGATA,0.227
17,CTTCCGCC,0.297
18,ACGAGCTA,-0.221
19,TCACCCAA,-0.112
20,CACTCTAA,-0.151
21,GAAGAGTC,-0.0545
22,CCCTTCGC,-0.135
23,CCATCCGA,0.453
24,GGTCCGAC,0.292
25,CATCCCGC,0.122

row,Sequence,PBM E-score
1,CTCCGAGA,0.409
2,GCCTCGTA,-0.0917
3,ACGGAAAA,0.325
4,AACAATGT,-0.0925
5,CCGCAAGA,0.151
6,GCTAGACC,-0.0645
7,TAGTAACA,-0.0586
8,CTCCCGAG,0.445
9,AATACTGG,-0.159
10,AACGATAT,-0.0769
11,CGGATGTC,0.426
12,CACGGTGG,-0.061
13,CCGCGATC,0.142
14,ATCTTCGG,0.423
15,CTGATGTC,0.0602
16,CGAGAAGA,0.0362
17,GGCGGAAC,0.356
18,AGCTCGCA,-0.108
19,CGTGCCGC,0.0918
20,ATTACCAG,-0.105
21,CCGAGTTA,0.34
22,GACTCGCA,-0.0572
23,ATCGGGTA,0.419
24,CAGTCGGA,0.316
25,ACAAACCC,0.0864

row,Sequence,PBM E-score
1,GACCTGTA,-0.0511
2,AGCTTCCG,0.423
3,GCCGAAGA,0.362
4,GCGTCGTA,0.0854
5,CCCAGTGC,-0.0453
6,CCTTCCTA,-0.354
7,TACCGAAA,0.385
8,ATCGGACC,0.308
9,ACTTCCTG,-0.0685
10,CCGGCACA,0.307
11,CTACTGCA,-0.329
12,AATTCGGA,0.447
13,CCCACTCG,0.0329
14,CATTCGGC,0.409
15,ATACCGAC,0.167
16,ACTATCCC,-0.044
17,CAAGTTTA,-0.136
18,ATCCGGAC,0.336
19,ATCGGCGC,0.205
20,ACGAGCGA,-0.402
21,ATCCGGTC,0.302
22,CGTCGGAG,0.275
23,ACGAACGC,-0.15
24,GATCCGAA,0.482
25,AACGACTA,-0.151

row,Sequence,PBM E-score
1,AGGTCGGA,0.345
2,GTACGCCA,-0.109
3,CCCGACGA,0.34
4,AATATCTA,-0.0944
5,ACGCTACC,0.00891
6,AAAAGGGC,-0.141
7,AGGAAAGC,-0.0848
8,AGGTCCGA,0.304
9,CGTCGGAA,0.452
10,CGTTACTC,-0.0977
11,AACTTCGC,-0.041
12,CTCTCGTC,-0.0633
13,CCGGTCCG,0.389
14,AGTTTGGG,-0.172
15,CTCGGGAA,0.462
16,CTATCGGA,0.423
17,GTCGCAGA,-0.195
18,CGGATCTC,0.3
19,GGACCCCA,-0.0727
20,CGCACCAC,-0.0216
21,CTGTGGGA,-0.145
22,GTAAGACA,-0.166
23,ATTTATGC,-0.126
24,TCCGGGAA,0.388
25,ATGCGAGC,-0.123

row,Sequence,PBM E-score
1,CTGCAGTA,-0.353
2,CGGAACCG,0.407
3,GCCGACTA,0.166
4,CCCGGAAC,0.416
5,CAAGCGAG,0.0404
6,CGTATTGA,-0.271
7,CCGAGAGA,0.373
8,GAGATCTA,-0.103
9,CCCGGGAA,0.355
10,ACCGAAGG,0.243
11,CTGCCAAC,-0.1
12,GTCGGCGA,0.126
13,GGTGCCTA,-0.0355
14,ATCCCGGC,0.323
15,CTGGCAGC,-0.168
16,CGGAACAA,0.444
17,AGGGCTGC,-0.134
18,TATTCCAA,-0.113
19,AGTTTAGG,-0.238
20,AGACGGAC,-0.0259
21,AGTAGATA,-0.0337
22,CTCGAGGA,-0.188
23,GAGCCTGC,-0.0113
24,AGCGGAAG,0.335
25,AACCCGGA,0.375

row,Sequence,PBM E-score
1,TCGGTAAA,0.433
2,CGAGAGTC,0.0872
3,GGGTCTAA,-0.0158
4,ATCGGCTG,0.328
5,AATACCCG,0.431
6,CCTTCTTA,-0.143
7,AATTCAAC,0.015
8,AGCATTTC,-0.0674
9,AGCCGAAG,0.391
10,CACCGCAA,0.0924
11,CGCCACGC,-0.108
12,ACTCTGAC,-0.0524
13,CGTCCGAA,0.336
14,ATGATCCG,0.397
15,CGGATCAA,0.401
16,ACGGTGTC,0.0812
17,CAGATCCC,0.00572
18,GAAGAGGC,-0.016
19,AGGCCTCG,0.221
20,CGGGGCCA,0.22
21,CGGATACC,0.41
22,CCGGGTAA,0.418
23,ATGTGCCC,-0.048
24,ACACTGCG,0.00398
25,ATGATTCG,0.0336

row,Sequence,PBM E-score
1,AGGACCGC,-0.0222
2,GAGTCGCA,-0.21
3,GAATCGGA,0.38
4,GGTTTTAA,0.126
5,ACCGGACA,0.128
6,CCGAGCTA,0.424
7,GTTCCAAA,-0.0427
8,ACGGAACG,0.327
9,GATTCAGA,-0.121
10,GATGCTTA,-0.00303
11,CTGCTCGC,-0.0171
12,CATTTCCG,0.421
13,ATGACGAC,0.0312
14,CCGAGCCA,0.407
15,ACTGTACG,-0.153
16,AGCCCCTA,-0.139
17,CACCCAGG,-0.115
18,CTAATCGA,-0.105
19,GATTCGCA,-0.0177
20,CTCCGACC,0.315
21,GTCGGTTA,0.343
22,ATCCGGTG,0.397
23,TCATCGGA,0.403
24,CTTCCGGC,0.392
25,ATGCAGAG,-0.146

row,Sequence,PBM E-score
1,GCGAGGTA,-0.124
2,CTCGGGTA,0.478
3,AACTCGCG,-0.00482
4,AGGTGCTC,-0.148
5,GGGCCCGA,0.278
6,AACTTCGT,-0.177
7,GTCGAAAC,-0.0645
8,GGCGTTCA,-0.0303
9,TCCGGAAA,0.439
10,ATTTAAAT,-0.101
11,GACCGAGA,0.339
12,CTGGGATC,-0.0424
13,GCTCCAAC,-0.111
14,CAGAATAA,-0.0851
15,CCGGGCCG,0.382
16,CGGATGTA,0.443
17,GTTACCGA,0.366
18,CTAACCGA,0.401
19,GCCGGGAC,0.28
20,ATAGGATA,-0.00309
21,ACAGCTTC,0.0141
22,ACAGATTG,-0.0283
23,AACAACTT,-0.165
24,AGCCGAAC,0.411
25,CAGTCCCC,-0.362

row,Sequence,PBM E-score
1,GACCCATC,0.0784
2,ATCTCGCA,-0.035
3,CGGAAATA,0.429
4,CCGACCTA,0.296
5,ATCTCCGA,0.396
6,CCCGCTTA,0.0362
7,TCCCGACA,0.355
8,GTGAAGAA,-0.139
9,ACGGCTAG,0.12
10,CATTCTTC,-0.0802
11,ATCCCAAA,0.0397
12,CCGAGGTC,0.424
13,GACGGGTA,0.267
14,CCTAACAA,-0.248
15,AAGACTCC,-0.0274
16,CCGAAGTA,0.418
17,GCATCCGC,0.295
18,CTAGCCGC,0.21
19,AGGATCCC,0.0362
20,ACTTCCCG,0.354
21,CCTCTCCA,-0.309
22,AGACGGGA,0.174
23,CACGAACC,-0.198
24,AGTCTCGC,-0.0759
25,CATCCCGG,0.342

row,Sequence,PBM E-score
1,CTACTGAC,-0.0845
2,AGGATATC,0.0132
3,AAAAGGAG,-0.0435
4,AATGTCTG,0.0612
5,CCGGATAG,0.424
6,ATCCTGCG,-0.117
7,CGCAGGAA,-0.0189
8,ACATCCGG,0.447
9,AGTTCCGA,0.474
10,GTCGGCAC,0.361
11,GTTTCCGA,0.466
12,GGGGTAAC,-0.122
13,AGTCCCGG,0.304
14,GATTCCGC,0.222
15,ACCCGACG,0.425
16,CACTTGAG,-0.265
17,AAGGGAGC,-0.0979
18,AAGATCCA,-0.0259
19,GAACCGAC,0.286
20,AACCCGAC,0.324
21,AGTTTCCA,-0.103
22,GTACCGAA,0.358
23,ATCTTCGA,-0.171
24,AACTTAGT,0.0161
25,CACGAAGA,-0.255

row,Sequence,PBM E-score
1,GCTCGTAC,-0.0377
2,ACGATTCT,-0.05
3,CTATCCCC,-0.0734
4,TCAGAGGA,-0.183
5,GTCTATTA,-0.00563
6,GACCCGAA,0.428
7,CCCCCGAG,0.352
8,AACATTCA,-0.00804
9,CCTTCAAG,-0.097
10,CCACAGAA,-0.0915
11,CTCGGCTA,0.472
12,TATCCGGA,0.46
13,AGGAATTA,0.0103
14,CGCTCGCC,-0.0544
15,CACATCCC,0.187
16,ACCGAGGA,0.323
17,CCCAATGC,-0.17
18,CATCCGTC,0.308
19,CACGCTCG,0.119
20,TCCTAGGA,-0.093
21,AAATCATT,-0.067
22,GAATGCGA,0.0718
23,AATCCGCG,0.127
24,CGCGAGAC,-0.0463
25,ACTCTCCT,-0.272

row,Sequence,PBM E-score
1,ACGATCAT,-0.174
2,GCACCCCA,-0.0865
3,CAGGAAAG,-0.2
4,AGGCTAAA,-0.163
5,AAATTCCG,0.387
6,CGAACGAG,0.0473
7,CTTCGGCC,0.218
8,CGACCCGC,0.173
9,CCTCGGCA,0.461
10,ATAATCAT,-0.0964
11,CTCCGGAC,0.285
12,ATAGTCGC,-0.076
13,ATGATCCA,-0.032
14,CTGCAAAG,-0.28
15,GAAGCCGA,0.401
16,ACGAGATC,-0.0355
17,ACCGAGGT,0.392
18,AAAAATCG,0.0452
19,AGTATCCG,0.436
20,AGGCGGAA,0.278
21,AGTTAGAG,-0.174
22,GTCGGTAA,0.333
23,ATATCCAG,-0.114
24,GAGTCCCC,-0.0682
25,GGATTCCA,0.13

row,Sequence,PBM E-score
1,CCGGATAA,0.452
2,TGGAACCA,0.0635
3,CTGGTGGC,-0.167
4,CCGGGACA,0.326
5,GAAACGTC,0.0218
6,ATTTCGAG,-0.0811
7,GTCCGAAA,0.337
8,ACGAGCCG,0.292
9,ATACGGAA,0.36
10,ATTGGCTG,-0.167
11,AGTTCCCA,-0.0388
12,CGCCGGAA,0.392
13,GCGTCGAA,-0.0895
14,GCTGCCGA,0.378
15,TCACGGAA,0.389
16,AACGGAAA,0.393
17,ATTCTCGG,0.425
18,CACGGGAC,0.214
19,CTTCGAAA,-0.2
20,ATCGGACG,0.289
21,GTATCCTA,-0.107
22,CCCTGACC,0.0155
23,ATCGGAAG,0.433
24,ATCTCCGG,0.345
25,CCTCGGCG,0.411

row,Sequence,PBM E-score
1,GTTTCCCA,-0.0576
2,CGGTCCCC,0.141
3,CCTCGGAC,0.321
4,CACCTCGG,0.393
5,AATGCCGA,0.415
6,ACTCGGCG,0.326
7,GATCGGTA,0.407
8,CAACCGAA,0.289
9,GATGCCGA,0.411
10,CTTCCGTC,0.341
11,CATCGGCG,0.165
12,CCCGAACA,0.393
13,CAGAGCGG,-0.0262
14,GTCGGCTA,0.377
15,ATCCGGGG,0.398
16,CACCGAGC,0.295
17,CCGAACAC,0.372
18,AACCTCGG,0.452
19,CTGAACTC,-0.175
